Compounds without any hit were thinned out: in the full panel of roughly 83,000, 20% have a hit.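 Compound tested at a single concentration for 48 hours in 96-well plates; a percent growth value below 10 was scored as active.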 Unmarked numbers belong to inactive results. Calls of active or inactive are those of the source.

Test in all cases: NCI-60 one-dose screen, 48 h (100 = growth as untreated, 0 = no growth, -100 = all killed)
What all share (details): 10 µM unless noted

The test system of assay [1] is NCI-H23 lung.
For assay [2], the system named is NCI-H226 lung.
In assay [3] the test system is NCI-H322M lung.
The subject of assay [4] is HOP-62 NSCLC.
The subject of assay [5] is NCI-H460 lung.
Assay [6] deals with HOP-92 NSCLC.
Assay [7] deals with NCI-H522 lung.
Assay [8] deals with A549/ATCC NSCLC.
In assay [9] the test system is 786-0 renal.
In assay [10] the test system is COLO 205 colon.
In assay [11] the test system is DU-145 prostate.
The test system of assay [12] is K-562 leukemia.
In assay [13] the test system is MALME-3M melanoma.
Assay [14] has as its system MDA-MB-231 breast.
Assay [15] concerns SF-268 CNS.
Assay [16] deals with SF-295 CNS.
Assay [17] concerns SF-539 CNS.
For assay [18], the system named is UACC-257 melanoma.

On to `CCCCN(Cc1ccc(C(=O)NO)cc1)C(=O)Nc1ccc(OCCCCCCCCCn2cc(CCCCC(=O)N[C@H](C(=O)N3C[C@H](O)C[C@H]3C(=O)NCc3ccc(-c4scnc4C)cc3)C(C)(C)C)nn2)cc1`, for which the growth was 33.4% in assay [1]; 46.1% in assay [2]; 63.7% in assay [3]; 39.7% in assay [4]; 11.6% in assay [5]; -11.4% (active) in assay [6]. The growth was 19.5% in assay [7]; 86.8% in [8]; 69.8% in [9]; 36.9% in assay [10]; 50.8% in [11]; 16.2% in [12]. Further, the growth was 23.8% in [13]; 59.6% in assay [14]; 36.2% in assay [15]; 92% in assay [16]; 32% in assay [17]; 60% in assay [18].
With `COc1ccc(/C(C)=C(\c2ccc(Cl)cc2)c2ccc(OCCCN(C)C)cc2)cc1F`, the growth is 78.1% in assay [1]; 98% in assay [2]; 67.6% in assay [3]; 52.8% in assay [4]; -3.98% (active) in assay [5]; 92% in assay [6]. Further, the growth in assay [7] was 77%; in assay [8], 57.2%; in assay [9], 62.2%; in assay [10], 7.6% (active); in assay [11] it was 73.5%; in [12] it was -0.587% (active). In addition, the growth in [13] is 17.2%; in assay [14] it was 73.7%; in assay [15], 81.8%; in assay [16] it was 53.5%; in assay [17], 44.9%; in [18], 17.1%.
In the case of `Cc1nc(Nc2ccc(N)cc2)c2ccccc2n1`, the growth was 86.8% in assay [1]; 97.6% in assay [2]; 117% in assay [3]; 104% in assay [4]; 102% in assay [5]; 109% in [6]. For the same compound, the growth is 80.8% in assay [7]; 103% in [8]; 107% in [9]; 92.2% in assay [10]; 117% in [11]; 74.5% in [12]. In addition, the growth was 97.6% in assay [13]; 93.9% in [14]; 106% in assay [15]; 95.8% in assay [16]; 96% in assay [17]; 104% in assay [18].
With `CCCCS(=O)(=O)Oc1ccc(-c2nc(C)c(C(=O)OCC)s2)cc1C=O`, the growth was 84% in assay [1]; 87.1% in assay [2]; 86.7% in assay [3]; 68.4% in assay [4]; 58.7% in assay [5]; 69.5% in assay [6]. In addition, the growth in assay [7] is 58.3%; in assay [8], 101%; in assay [9], 74.4%; in [10], 106%; in [11], 61.4%; in assay [12], 13.7%. The growth in [13] is 75.1%; in assay [14], 76.7%; in [15] it was 79.3%; in assay [16] it was 67.5%; in assay [17], 58%; in assay [18], 96.2%.
With `COc1ccc(/C(C)=C(\c2ccc(Cl)cc2)c2ccc(OCCN3CCCCC3)cc2)cc1F`, the growth in assay [1] was 48.1%; in [2] it was 77%; in [3], 76.1%; in [4], 16.8%; in [5] it was 7.34% (active); in assay [6], 59.6%. For the same compound, the growth was 65.5% in assay [7]; 53% in assay [8]; 2.47% (active) in [9]; 5.95% (active) in [10]; 63.3% in assay [11]; 1.56% (active) in [12]. For the same compound, the growth in assay [13] is -27.2% (active); in assay [14], 49.5%; in [15] it was 63.5%; in [16], -19.7% (active); in assay [17] it was 4.69% (active); in assay [18] it was 24.6%.
As to `O=C(CCc1nc(-c2cccc(Cl)c2)no1)Nc1ccccn1`, the growth was 89.2% in [1]; 89.8% in assay [2]; 108% in assay [3]; 124% in [4]; 103% in assay [5]; 82.3% in assay [6]. Moreover, the growth is 84.5% in [7]; 111% in assay [8]; 96.3% in assay [9]; 117% in [10]; 109% in [11]; 87.5% in [12]. In addition, the growth in assay [13] was 91.7%; in assay [14] it was 95.6%; in assay [15], 104%; in assay [16], 94%; in assay [17], 96.6%; in [18], 114%.
Regarding `COc1ccc(Cn2cnc3cc(C(=O)Nc4cccc5ccccc45)ccc32)c(OC)c1`, the growth in assay [1] was 32.9% [30 µM]; in assay [2], 14.5% [30 µM]; in [3], 45% [30 µM]; in [4], 41.6% [30 µM]; in assay [5], 1.11% [30 µM] (active); in assay [6], 21.1% [30 µM]. Besides, the growth in assay [7] was 3.89% [30 µM] (active); in assay [8] it was 16% [30 µM]; in assay [9], 20.3% [30 µM]; in assay [10], -21.6% [30 µM] (active); in [11], -7.09% [30 µM] (active); in assay [12] it was 1.36% [30 µM] (active). Further, the growth in [13] is 38.2% [30 µM]; in [14], 4.77% [30 µM] (active); in assay [15], 13.8% [30 µM]; in assay [16], 7.91% [30 µM] (active); in [17] it was -36.7% [30 µM] (active); in [18], 69.4% [30 µM].
Regarding `c1ccc([P+](CCCc2n(Cc3ccc4ccccc4c3)c3ccccc3[n+]2Cc2ccc3ccccc3c2)(c2ccccc2)c2ccccc2)cc1`, the growth in assay [1] was 44%; in assay [2] it was 83.5%; in [3] it was 63.8%; in [4], 61.6%; in assay [5], 34.8%; in assay [6], 46.3%. Further, the growth is 60.2% in [7]; 80.2% in assay [8]; 70.8% in assay [9]; 44.7% in [10]; 82.1% in assay [11]; 23.7% in assay [12]. For the same compound, the growth in [13] was 65.2%; in assay [14] it was 51%; in [15], 79%; in assay [16], 41.1%; in assay [17], 36.8%; in [18], 84%.

For the origin of these results see PubChem BioAssay (NCI).
